From PubChem
hNpr1 antagonist: blocks ANP-stimulated signaling of human Npr1 receptor; P16066; HEK293 hNpr1 GloSensor cGMP, ANP-stimulated luminescence; Potency, µM (top dose mostly 46.3 µM), for inactives: at the highest dose activity change, negative = inhibition, actives largely listed as inhibitors; hit rate 1.6% among 76,000; AID 1347048; calls by dose curve; note: % is set by controls: 0 for no effect and ±100 for the full control effect; nearly all actives have a fitted effect of over 60% in size
Target sequence (P16066 whole entry, looked up): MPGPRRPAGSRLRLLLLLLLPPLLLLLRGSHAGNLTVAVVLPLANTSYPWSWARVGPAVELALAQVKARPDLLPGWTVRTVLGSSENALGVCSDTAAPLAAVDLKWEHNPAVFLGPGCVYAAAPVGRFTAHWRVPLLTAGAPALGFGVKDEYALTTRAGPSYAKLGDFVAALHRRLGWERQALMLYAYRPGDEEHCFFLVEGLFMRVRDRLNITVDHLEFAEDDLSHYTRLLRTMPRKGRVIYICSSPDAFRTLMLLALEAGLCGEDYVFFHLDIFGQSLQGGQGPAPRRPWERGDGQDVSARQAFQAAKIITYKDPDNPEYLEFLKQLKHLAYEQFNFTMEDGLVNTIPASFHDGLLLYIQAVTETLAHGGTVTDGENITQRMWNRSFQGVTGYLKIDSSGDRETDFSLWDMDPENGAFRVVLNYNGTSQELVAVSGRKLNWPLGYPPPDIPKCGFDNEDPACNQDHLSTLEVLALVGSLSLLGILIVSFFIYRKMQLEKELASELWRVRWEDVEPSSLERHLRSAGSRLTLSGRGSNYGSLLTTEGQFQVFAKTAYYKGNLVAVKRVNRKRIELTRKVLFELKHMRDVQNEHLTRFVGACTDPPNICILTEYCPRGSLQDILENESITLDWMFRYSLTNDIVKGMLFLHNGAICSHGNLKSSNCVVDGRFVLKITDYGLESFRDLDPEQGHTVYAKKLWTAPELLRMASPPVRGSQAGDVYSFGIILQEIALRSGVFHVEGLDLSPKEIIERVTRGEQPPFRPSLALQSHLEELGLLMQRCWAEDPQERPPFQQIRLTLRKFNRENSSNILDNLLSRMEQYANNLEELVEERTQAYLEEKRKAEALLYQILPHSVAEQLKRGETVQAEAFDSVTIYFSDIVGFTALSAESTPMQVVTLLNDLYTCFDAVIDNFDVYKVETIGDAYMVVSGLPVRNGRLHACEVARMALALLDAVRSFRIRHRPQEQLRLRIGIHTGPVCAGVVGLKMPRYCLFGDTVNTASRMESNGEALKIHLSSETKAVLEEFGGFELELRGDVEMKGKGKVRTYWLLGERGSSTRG
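HEK293 cells stably expressing human Npr1 and cGMP GloSensor pGS-40F, loaded 2 h with 2% GloSensor reagent, given compound 30 min at room temperature. Luminescence read before and 20 min after 0.1 nM hNppA.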
HEK293 tox: kills HEK 293 cells; HEK 293 viability, ATP luminescence (CellTiter-Glo), 48-72 h; Potency, µM (doses to about 115 µM), inactives show at the top dose activity change, negative = cytotoxicity, hits mostly inhibitors; hit rate 6.6% among 94,000; AID 1345083; note: % is set by controls: 0 for no effect and ±100 for the full control effect; nearly all actives have a fitted effect of over 60% in size
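HEK 293 seeded at 250 cells/well receive compound via pintool. After 48 or 72 hr at 37 degree Celsius, 5% CO2 and 95% humidity, CellTiter-Glo is dispensed and luminescence read following 10 min at room temperature.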
NIH3T3 tox: cytotoxic compounds in NIH 3T3 cells. NIH 3T3 viability, CellTiter-Glo ATP luminescence, 48-72 h. Potency, µM (highest dose often 96.7 µM), for inactives: at the highest dose activity change, negative = cytotoxicity, most hits filed as inhibitors. hit rate 4.3% among 94,000. AID 1345082; note: % is set by controls: 0 for no effect and ±100 for the full control effect; nearly all actives have a fitted effect of over 55% in size
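Mouse fibroblast NIH 3T3 cells, 400 per well, received compound via pintool and were incubated for 48 or 72 hr prior to CellTiter-Glo ATP luminescence measurement.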
FLuc inh-1: Photinus pyralis luciferase inhibition; purified P. pyralis luciferase, luminescence, biochemical; AID 1347043; hit rate 2.5% among 76,000; Potency, µM (top dose mostly 115 µM), hits mostly inhibitors; note: % is set by controls: 0 for no effect and ±100 for the full control effect; nearly all actives have a fitted effect of over 65% in size
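Luminescence read by CCD imaging after purified firefly luciferase (10nM final) was added to substrate buffer holding 10uM D-luciferin and 10uM ATP, pH 7.5, pre-dosed with compound.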
GPT2 inhibitor: inhibitors of human GPT2 alanine aminotransferase; Potency, µM (titrated, usually from 57.7 µM), without a hit: top-dose activity change, negative = inhibition, most hits filed as inhibitors; Q8TD30; AID 1671188; hit rate 0.25% among 100,000; Recombinant GPT2, coupled pyruvate oxidase/HRP Amplex Red fluorescence; note: % is set by controls: 0 for no effect and ±100 for the full control effect; nearly all actives have a fitted effect of over 60% in size
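GPT2 10ng/uL, a-KG 250uM, L-Ala 2mM, HEPES pH7.5 + 0.0001% Tween; 30 min RT. Then Amplex mix (PO/HRP/ThPP), 30 min RT dark, fluorescence. AOA 50uM used as positive control.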
FLuc SDR -ATP: firefly luciferase binding stabilization, ATP absent | shares compounds with FLuc inh-1 | Purified FLuc-C-HiBiT, Nano-Glo HiBiT luminescence, no ATP | Potency, µM (series often up to 32.7 µM), inactives show at the highest dose activation (signal gain), actives largely listed as activators | hit rate 7.8% among 1,300 | AID 1963318; note: nearly all actives have a fitted effect of over 55% in size
FLuc SDR ATP: firefly luciferase binding stabilization, ATP added; AID 1963319; Potency, µM (titrated, usually from 32.7 µM), for the others: top-dose activation (gain of signal), most hits filed as activators; shares compounds with FLuc inh-1; purified FLuc-C-HiBiT + ATP, HiBiT complementation luminescence; hit rate 8.7% among 1,300;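 note: signal reports ligand binding via conformational change of the enzyme rather than luciferase catalysis; % of control where 0% means no effect; nearly all actives have a fitted effect of over 55% in size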
FLuc inh-2: firefly luciferase enzyme inhibition; shares compounds with FLuc inh-1; purified FLuc-C-HiBiT enzyme, luciferin luminescence; AID 1963320; hit rate 42% among 1,300; Potency, µM (series often up to 32.7 µM), inactives show at the highest dose activity change, negative = inhibition, usual class: inhibitors; note: % is set by controls: 0 for no effect and ±100 for the full control effect; nearly all actives have a fitted effect of over 70% in size
An asterisk follows results filed as active; i = inactive; ? = inconclusive; nt = no result shown; [ ] = another dose, or the depositor's remark. Rows were chosen to be rich in hits. Some 10% of all compounds tested hit in one or more screens of this group. Unless noted, calls come from the whole dose curve; as a rule, active = well fitted curve in the direction sought with a large enough effect; inconclusive = small, poorly fitted or top-dose-only effect, or another doubt; inactive = no such curve, though single readings can be large; an effect the other way counts as inactive or inconclusive. Potency is the fitted concentration of half-maximal effect.

SMILES	hNpr1 antagonist	HEK293 tox	NIH3T3 tox	FLuc inh-1	GPT2 inhibitor	FLuc SDR -ATP	FLuc SDR ATP	FLuc inh-2
COc1ccc(-c2ccc3ncc(Nc4ccccc4OC)n3n2)cn1	-2.2%[70.6 µM]	?	?	i	i	nt	nt	nt
Cc1cc(S(=O)(=O)N2CCC3(CCC(=O)N(CC4CC4)CC3)CC2)ccc1F	nt	?	?	nt	i	nt	nt	nt
O=C(O)c1ccc(-c2noc(-c3cccc(Cl)c3)n2)cc1	nt	nt	nt	nt	nt	?	?	7µM*
CC(C)Cc1noc(-c2ccc(N3CCC(O)CC3)nc2)n1	8.91µM*	-26.8%	?	0.794µM*	1.5%	24.0%	?	5.56µM*
O=C(NCCc1ccccc1F)c1nc2sccn2c1-c1cccnc1	nt	?	?	nt	-7.4%	nt	nt	nt
O=C(NCc1ccc(F)cc1Cl)C1CCN(C(=O)c2ncn3c2COC(c2ccccc2)C3)CC1 (stereo unspecified)	-11.7%	-2.3%	i	12.6µM*	-16.2%	12.9%	?	?
Fc1ccc(C2Cn3cnc(-c4nc(-c5cccs5)no4)c3CO2)cc1 (stereo unspecified)	-11.0%	-25.4%	-13.3%	i	-5.7%	nt	nt	nt
Cc1ccc(C(=O)Nc2cccc(C(=O)O)c2)cc1S(=O)(=O)N1CCCC1	nt	nt	nt	nt	nt	?	0.0785µM*	0.0881µM*
COc1ccc(OCC(=O)Nc2nc(-c3ccc(Br)cc3)ns2)cc1	nt	nt	nt	nt	nt	14.4%	8.1%	-14.5%
COCCCNC(=O)C1CCCN(c2nccc(Nc3ccccc3OC)n2)C1 (stereo unspecified)	nt	-14.8%	-37.5%	nt	-24.0%	nt	nt	nt
CC(CCc1ccccc1)NCC(O)c1ccc(O)c(C(N)=O)c1 (stereo unspecified)	nt	nt	nt	nt	i	nt	nt	nt
CCCCc1cc(C[C@H]2CNCC[C@H]2CC(=O)NC2CCCCC2)no1	2.3%[70.6 µM]	?	?	i	i	nt	nt	nt
O=c1c2c(n(Cc3cccnc3)n1-c1ccccc1)CN(CC1CCOC1)CC2 (stereo unspecified)	1.5%[70.6 µM]	1.8%[172 µM]	?	i	-6.3%[88.5 µM]	nt	nt	nt
COCCNC(=O)C1CCN(Cc2ccccc2-c2ccccc2F)CC1	nt	i	-13.3%	nt	nt	nt	nt	nt
Cc1noc2c(NC3CCN(C)CC3)cc(-c3cccnc3)nc12	-1.5%[70.6 µM]	?	?	i	-2.1%[88.5 µM]	nt	nt	nt
Cc1ccc(-c2nc(-c3ccccn3)no2)cc1Cl	nt	nt	nt	nt	nt	4.42µM*	?	0.624µM*
COCCOC1CCOC2(CCN(C(=O)Nc3ccc(OC)cc3)CC2)C1 (stereo unspecified)	-4.0%	-8.5%	-13.4%	i	i	nt	nt	nt
CN(C)CCNC(=O)c1nc(-c2cccc(N3CCOCC3)c2)cc2c1ccn2C	3.0%[70.6 µM]	?	?	i	0.8%[88.5 µM]	nt	nt	nt
CC(C)c1nc2c(c(-c3ccc(Cl)cc3)n1)CCN(Cc1cccc3ccccc13)CC2	nt	?	-28.8%	nt	4.5%	nt	nt	nt
Cc1ccc(CN2CCOc3ccc(CCC(=O)NCC4CC4)cc3C2)o1	nt	?	?	nt	1.4%	nt	nt	nt
Nc1nn(-c2ccccc2)nc1C(=O)OCc1ccccc1	nt	nt	nt	nt	nt	13.1%	10.1%	-12.9%
O=C(NCc1ccc(F)cc1)c1cc2n(n1)CC(c1ccc3c(c1)OCO3)OC2 (stereo unspecified)	0.0%	?	?	i	?	nt	nt	nt
O=C(NCc1ccncc1)C1CCN(C(=O)c2ncn3c2COC(c2ccc(F)cc2)C3)CC1 (stereo unspecified)	1.1%	6.7%	i	7.94µM*	i	12.7%	?	?
COc1ccc(-c2cc3c(ccn3C)c(C(=O)NCCC(N)=O)n2)cc1OC	0.1%[70.6 µM]	-11.0%[172 µM]	?	?	-8.3%[88.5 µM]	nt	nt	nt
O=C1[C@H]2CN(Cc3ccc(Cl)cc3)C[C@H]2C(=O)N1CCN1CCc2ccccc2C1	-25.2%	?	?	i	-19.5%	nt	nt	nt
Fc1cc(Nc2cnc3ccc(-c4ccccc4)nn23)cc(N2CCOCC2)c1	-26.8%[70.6 µM]	44.7µM*	31.6µM*	12.6µM*	-20.5%[88.5 µM]	13.5%[49.3 µM]	11.3%[49.3 µM]	?
